Each structure is given as a SMILES string. Compounds without any hit were thinned out: in the full panel of roughly 83,000, 20% have a hit.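 Percent growth is the endpoint: 0 to 100 indicates growth inhibition (40 means 60% inhibition), 0 means no net growth, and negative values indicate cell death.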 Unmarked numbers belong to inactive results. Activity calls are given as the source filed them. How the source made its calls: active means growth percent below 10; inactive means the rest.

The assay concerns HL-60(TB) leukemia. Put plainly: NCI-60 one-dose screen, 48 h (100 = growth as untreated, 0 = no growth, -100 = all killed). As to conditions: 10 µM unless noted.
`CCNC(=O)Oc1ccc(/C(=C(/C)c2ccccc2)c2ccc(OCCN3CCCCCC3)cc2)cc1`: the growth is -19.2% (active).

With `CCCC(=O)NC(c1ccc(N(CC)CC)cc1)c1cc(C)c2cccnc2c1O` (centres undefined), the growth was -25% (active).

Regarding `CNC(=O)c1cc(Oc2ccc3nc(NC(=O)c4cc(N5CCOCC5)cc(C(F)(F)F)c4)sc3c2)ccn1`, the growth is 68%.

For the compound `Oc1c(Cl)cc(Cl)c2ccc(CN3CCCCC3)nc12`, the growth is 32.9%.

Consider `Cn1ncc2c(C(=O)c3ccc(F)cc3)nc(C(C)(C)C)nc21`, for which the growth was 91.2%.

Consider `Oc1ccccc1-c1nnc(SCc2ccc(O)c3ncccc23)o1`, for which the growth was 26.3%.

Turning to `C[C@@H]1C[C@H]2C(=O)O[C@@H](C)C(NC(=O)[C@H](Cc3cc(F)cc(F)c3)NC(=O)Nc3ccc(Cl)cc3F)C(=O)N3CCC[C@H]3C(=O)N3CCCC[C@H]3C(=O)N[C@@H](CO)C(=O)N2C1` (some centres undefined), the growth was 13.5%.

Regarding `C/C(=N/Nc1nc(N/N=C(/C)c2ccc([N+](=O)[O-])cc2)nc(N2CCOCC2)n1)c1ccc([N+](=O)[O-])cc1`, the growth was 92.6%.

For `CC(=O)Oc1ccc(CCN2C(=O)CSC2=S)cc1`, the growth was 57%.

On to `Cc1ccc2c(n1)C(=O)C(Cl)=C(Nc1ccc(C(=O)OC(C)(C)C)cc1)C2=O`, for which the growth was 4.87% [9.25 µM] (active).

`CS(=O)(=O)Nc1cc(-c2ccc3ncc(C#N)c(N[C@H](CO)c4ccccc4)c3c2)cnc1Cl`: the growth was 25%.

Consider `Cc1ccc(/C=N/Nc2nc(Nc3ccccc3)nc(Nc3ccc(S(N)(=O)=O)cc3)n2)cc1`, for which the growth is 75.2%.

With `O=C(CSc1nnc(-c2ccc(Cl)cc2)n1-c1ccccc1)Nc1cccc(Cl)c1`, the growth was 89.8%.

With `COc1ccc(NC(=O)CSc2nnc(-c3ccc4nc(-c5ccccc5)[nH]c4c3)o2)cc1`, the growth is 101%.

With `Cc1cc2nc3c4cc(Cl)ccc4n(CC(=S)NCCN(C)C)c3nc2cc1C`, the growth was -63.4% (active).

For `O=C(Cn1cc(CN2C(=O)c3ccc([N+](=O)[O-])cc3C2=O)nn1)Nc1ccc(F)cc1Cl`, the growth is 99.2%.

Regarding `O=C(CCCCCCNC(=O)C(O)(O)C(F)(F)F)Nc1ncc(-c2ccc(Br)cc2)s1`, the growth was 6.28% (active).

Turning to `CCOC(=O)c1c(NC(=O)c2cccc(C(F)(F)F)c2)sc2c1CCC(=O)C2`, the growth is 37.7%.

`CC1=CC(=O)CC(C)(C)[C@@]1(O)/C=C/C(C)=C\C(=O)O`: the growth was -41.9% (active).

`O=C1c2c(c3c4cc(Br)ccc4[nH]c3c3ccc4ccccc4c23)C(=O)N1CCN1CCNCC1`: the growth was 62.3%.

Take `CNC(=O)c1cc(N2CCc3cc(NC(=O)Nc4ccc(Cl)c(Cl)c4)ccc32)ccn1`: the growth is 124%.

Consider `OCC(Nc1ncnc2ccc(-c3cnc4cnccn34)cc12)c1ccccc1` (centres undefined), for which the growth is 78.1%.

On to `Cc1csc(/N=C(N)/N=C(\N)c2cccs2)n1`, for which the growth is 111%.

Consider `COc1cc(-c2ccc3ncnc(NCc4ccccc4)c3c2)cnc1OC`, for which the growth is 66%.

Take `CN1CCN(Cc2ccc(NC(=O)c3cncc(C#Cc4cnc5ccc(OCC6(C)COC6)nn45)c3)cc2C(F)(F)F)CC1`: the growth was -27.6% (active).

For `Fc1ccc2nc(-c3cnn4cccnc34)sc2c1`, the growth was 96.7%.

As to `CC(=O)C1=NN(c2ccc(Cl)cc2)C(=O)CN1C`, the growth was 105%.

As for `Cc1ccc2c(n1)C(=O)C(Cl)=C(Nc1cccc(C(=O)OC(C)(C)C)c1)C2=O`, the growth is 16.7%.

Consider `COc1cccc(/C=C(/C)c2ccc3cccc(OC)c3[o+]2)c1O`, for which the growth was 99.7%.

With `Cc1ccc(-c2csc(N/N=C/c3cccs3)n2)cc1`, the growth is 84.2%.

For `COc1ccc(-c2cc(-c3cccc4ccccc34)n3c(n2)nc2ccccc23)cc1OC`, the growth is -7.71% (active).

For the compound `Cc1cc(C)cc(NC2=C(Cl)C(=O)c3nc(C)ccc3C2=O)c1`, the growth was 34.5%.

On to `CCOc1ccc(C(=O)Nc2ncc(Cc3ccc(F)cc3)s2)cc1`, for which the growth is 1.55% (active).

Regarding `Cc1cc(=O)oc2cc(OCCCOc3ccc(/C=C/C(=O)Nc4ccc(Br)cc4)cc3)ccc12`, the growth was 95.8%.

Turning to `COc1cc(-c2noc(C[C@@H](NC(=O)OCc3ccccc3)C(C)C)n2)cc(OC)c1OC`, the growth is 100%.

For `O=C(/C=C1\C=CN(CCCCCCF)c2ccccc21)n1ccc2ccccc21`, the growth is 109%.

Take `O=C(NNc1nc2cc(F)c(F)cc2n2cccc12)c1cccnn1`: the growth was -2.31% (active).

In the case of `CC(C)(C)c1ccc(C(=O)Nc2nc3ccc(O)cc3s2)cc1`, the growth was 24.8%.

In the case of `COc1ccccc1N1CCN(C2=NN=C(c3cccc(Cl)c3)c3ccccc3C2)CC1`, the growth was -55.5% (active).

Values taken from PubChem BioAssay (NCI).
